# HCV inhibitor = inhibitors of hepatitis C virus infection; Huh7.5.1 HCVcc-Cre infection, luciferase reporter, 44 h; Potency, µM (doses to about 41.8 µM), without a hit: at the highest dose activity change, negative = inhibition, actives largely listed as inhibitors; 340,000 tested, 3.4% active; active means well fitted inhibition curve with a large enough effect; inconclusive means small, poorly fitted or top-dose-only effect, or another doubt; inactive means no such curve, though single readings can be large or run the other way; further: potency means the concentration at half of the fitted maximal effect; on the % scale 0 is the no-effect control and ±100 the full control effect
#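 Antiviral activity was scored by luciferase reporter output from cells infected with HCVcc-Cre (~0.5 moi) in presence of compound, 44 h infection period, cells seeded 1,000/well 4 h prior.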
# HCMV antiviral = blocks human cytomegalovirus replication; HFF cells, HCMV-luciferase reporter, 72 h; active compounds read low; activity change, negative = inhibition, % at 57.5 µM; 410,000 tested, 4.5% active; in the data active means activity change below about -60%; inconclusive means no clear call, values can overlap the other calls; inactive means above about -39%; further: on the % scale 0 is the no-effect control and ±100 the full control effect
#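 Human foreskin fibroblasts infected with luciferase-reporter HCMV at MOI 1 PFU/cell, compounds at two doses. Luciferase measured 72 h post infection; normalized to buffer-only basal and Salinomycin (10uM) controls.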
# FMDV antiviral = blocks foot and mouth disease virus. FMDV antiviral cell-based qHTS. Potency, µM (titrated, usually from 57.9 µM), without a hit: top-dose activity change, negative = inhibition, actives largely listed as inhibitors. 410,000 tested, 1.2% active; calls by dose curve; tested in HEK293T cells; further: read-out not given here; potency means the concentration at half of the fitted maximal effect; on the % scale 0 is the no-effect control and ±100 the full control effect; nearly all actives have a fitted effect of over 45% in size
# LASV entry inh = Lassa virus entry inhibition; Lassa virus pseudotype entry inhibition, cell reporter; Potency, µM (highest dose often 37.9 µM), without a hit: at the highest dose activity change, negative = inhibition, usual class: inhibitors; 300,000 tested, 1.2% active; AID 540256; calls by dose curve; tested in HEK293 cells; further: potency means the concentration at half of the fitted maximal effect; on the % scale 0 is the no-effect control and ±100 the full control effect; nearly all actives have a fitted effect of over 50% in size
# SARS PLpro yeast = SARS-CoV PLP inhibition in yeast; S. cerevisiae expressing SARS-CoV PLpro, growth rescue; Potency, µM (highest dose often 32.9 µM), without a hit: at the highest dose activity, positive = growth rescue, most hits filed as activators; 330,000 tested, 0.19% active; AID 485353; calls by dose curve; further: potency means the concentration at half of the fitted maximal effect; 0% is about no effect; nearly all actives have a fitted effect of over 55% in size
# Marburg entry inh = inhibitors of Marburg virus binding or cell entry | Potency, µM (top dose mostly 37.8 µM), inactives show at the highest dose activity change, negative = inhibition, most hits filed as inhibitors | Marburg virus pseudotyped entry inhibition, cell reporter | AID 540276 | 300,000 tested, 1.8% active; calls by dose curve; tested in HEK293 cells; further: potency means the concentration at half of the fitted maximal effect; on the % scale 0 is the no-effect control and ±100 the full control effect
# The depositor's hits bear a star; ? = inconclusive; · = no result given; ! = a repeat was not active; [ ] = another dose, or the depositor's remark. Sampled rows, rich in hits. Any-hit rate of the full collection: about 8%.
SMILES,HCV inhibitor,HCMV antiviral,FMDV antiviral,LASV entry inh,SARS PLpro yeast,Marburg entry inh
COc1cccc(NC(=S)N(Cc2ccccn2)Cc2ccccc2Cl)c1,?,-60.4*,23.0%,?,6.4%,?
CCOC(=O)C1CCN(C(=O)Cn2c(=O)c3cccn3c3cccnc32)CC1,11.2µM*,0.0,-12.7%,·,3.0%,·
O=C(NC1=NCCS1)c1csc2ccccc12,7.08µM*,242.7,48.1%,?,-7.2%,-1.4%
O=C(O)c1ccc(N/N=C/c2ccc3nccnc3c2)cc1,21.4%,-78.4*,7.08µM*,·,-1.2%,·
O=C(NCCCN1CCOCC1)c1ccc(/C=C2\Oc3ccccc3N(Cc3ccccc3F)C2=O)cc1,?,0.0,?,·,-1.8%,·
Cc1ccc(NC(=O)c2ccc3oc(=O)c(S(=O)(=O)c4ccccc4)cc3c2)cc1C,·,21.5,28.2µM*,18.0%[46.1 µM],·,-0.1%[46.1 µM]
N#C/C(=C/c1ccc(O)c([N+](=O)[O-])c1)C(=O)Nc1ccccc1,11.2%,?,?,-6.8%[46.1 µM],-16.2%,2.51µM*
Fc1ccc2[nH]c(-c3cccs3)cc2c1,·,-2.4,17.0%,-3.2%[46.1 µM],·,-1.3%[46.1 µM]
CC(C)c1c(C(=O)Nc2ccccc2)c(-c2ccccc2)c(-c2ccc(F)cc2)n1CC[C@@H](O)C[C@@H](O)CC(=O)O,·,-66.6*,-12.6%,·,·,·
CCc1nn2c(=O)c(S(=O)(=O)Nc3ccc(C(C)C)cc3)c(C)nc2s1,-10.5%,-63.8*!,-26.1%,9.7%[46.1 µM],3.6%,6.2%[46.1 µM]
CCOC(=O)N1CCN(C(=O)c2ccc3c(c2)N(Cc2cc(C)ccc2C)C(=O)c2ccccc2S3=O)CC1 (stereo not given),?,-88.5*!,?,?,-0.8%,?
NC(=O)CSc1nc2cc(Cl)ccc2c(=O)n1C1CCCCC1,11.2µM*,-14.5,-19.7%,18.8%[46.1 µM],-3.1%,?
CC(=O)N1CCN(c2ccc(NCc3cccc(C)c3)cc2)CC1,·,-76.7*,?,·,-0.5%,·
CSc1ccc(NC(=O)NCCCN2CCC(Cc3ccccc3)CC2)cc1,10µM*,-63.3*,-28.5%,·,-4.0%,2.1%
COc1ccc(CN2CCN(C(=O)c3ccc(S(=O)(=O)NCc4ccco4)cc3)CC2)cc1,?,-83.5*,?,?,-3.0%,0.316µM*
CCOC(=O)c1ccc(N=Nc2c(C)[nH]n(-c3ccccc3)c2=O)cc1,11.1%,30.9,1.4%,·,-5.4%,·
Oc1ccc(O)cc1,·,·,10.7%,?,·,7.94µM*!
Cc1ccc(Cl)cc1NC(=O)Nc1cccc(OCc2cc(=O)n3ccccc3n2)c1,·,-64.6*,5.5%,?,·,·
CCOC(=O)c1cc(-c2ccc3c(c2)OCCO3)n[nH]1,-19.7%,26.7,-6.0%,?,-0.2%,5.62µM*
CC(C)CN(CCCNC(=O)c1cc(=O)[nH]c2ccc(S(=O)(=O)N3CCCC3)cc12)CC(C)C,·,-67.7*,-13.8%,9.0%[46.1 µM],·,·
O=C(C[C@H]1C[C@H](C(=O)N2CCOCC2)[C@@]2(CCC3CCCC3)c3[nH]c4cc(-c5ccco5)ccc4c3CCN2C1=O)NCCN1CCOCC1,?,-10.8,?,·,-3.0%,·
COc1ccc(CCNC/C=C/c2ccccc2)cc1,1.5%,12.0,10.2%,?,·,?
COCCNC(=S)N(CCc1c(C)[nH]c2ccccc12)Cc1cccnc1,12.5%,23.5,-7.4%,4.3%,-1.3%,-8.1%
Cn1cccc1C(=O)OCC(=O)N1CCc2ccccc2C1,·,-61.1*,29.3%,·,·,·
COc1cc(OC)cc(-c2cc3c(Nc4cccc(O)c4)nccc3[nH]2)c1,·,24.7,·,·,·,·
SMILES,HCV inhibitor,HCMV antiviral,FMDV antiviral,LASV entry inh,SARS PLpro yeast,Marburg entry inh
CCCNC(=O)CSc1nc(-c2cccs2)cc(C(F)(F)F)n1,3.98µM*,-19.4,-9.1%,3.6%,-2.1%,11.1%
O=S(=O)(c1ccccc1OC(F)(F)F)N1CCN(c2ccnc3cc(Cl)ccc23)CC1,?,-34.6,?,·,-13.6%,·
Cc1cnc(NC(=O)COc2ccccc2Cl)s1,-6.6%,-33.5,10µM*,1.83µM*,8.8%,2.31µM*
O=C(O)Cc1c(C(=O)O)nnn1-c1cccc(C(F)(F)F)c1,8.5%,-2.7,-9.8%,11.8%[46.1 µM],-0.1%,22.1%[46.1 µM]
Cc1ccccc1CNC(=O)c1oc2c(c1C)-c1nn(Cc3ccc(Cl)cc3)cc1CC2,·,-26.5,-23.5%,-20.6%[46.1 µM],·,·
COC(=O)c1nnn(CC(=O)Nc2ccc(Br)c(C)c2)c1N,·,41.2,-22.6%,23.5%[46.1 µM],·,14.2%[46.1 µM]
O=C(CN1CCOCC1)Nc1nc(-c2ccc3c(c2)CCN3S(=O)(=O)c2ccccc2)cs1,3.55µM*,-88.4*,22.4µM*,?,-0.4%,?
Cc1ccc(NC(=O)c2ccc3c(c2)N(CC(=O)N2CCCCC2)C(=O)C(C)(C)O3)cc1,5.62µM*,-19.5,-24.1%,5.0%,-2.5%,-0.2%
COc1ccc(/C=N/NC(=O)c2ccc3c(c2)OCCO3)cc1[N+](=O)[O-],-8.2%,-21.6,-5.2%,13.3%,0.2%,19.3%
COc1ccc(-n2c(CNC(=O)c3cccc(OC)c3OC)nnc2SC)cc1,·,·,-4.5%,·,·,·
Cc1cc(Cl)ccc1OC(C)C(=O)Nc1cccc(S(=O)(=O)N2CCOCC2)c1 (stereo not given),·,-30.2,-0.9%,·,·,·
O=C(O)c1ccc2nc(-c3ccccc3)sc2c1,0.0%,?,2.51µM*,2.24µM*,-20.6%,1.46µM*
O=C(CSc1nc2ccsc2c(=O)n1Cc1ccccc1)NCc1ccco1,8.91µM*,14.6,-1.4%,-26.4%,1.6%,-4.7%
O=C(c1ccco1)N(Cc1cc2cc3c(cc2nc1N1CCOCC1)CCC3)CC1CCCO1 (stereo not given),·,·,9.7%,·,·,·
COc1ccc(CCN(C)C(=O)COc2ccc(C(=O)c3ccccc3)cc2)cc1OC,?,-0.2,-21.0%,9.1%,-0.2%,-2.6%
Cc1nn2cc(-c3ccc(Cl)cc3)nc2s1,-6.9%,-29.0,22.3%,?,1.5%,?
O=C(NCC1(N2CCCCC2)CCCCC1)c1ccc(-n2cc(NC(=O)c3cccnc3)cn2)cc1,·,·,-9.6%,·,·,·
c1ccc2sc(N3CCN(Cc4ccc5c(c4)OCO5)CC3)nc2c1,·,·,17.4%,·,·,·
COc1cc(OC)c(C(=O)Nc2cc(S(=O)(=O)N3CCOCC3)ccc2N2CCOCC2)cc1OC,·,77.0,4.8%,·,·,·
Cc1cc(C)c2c(=O)cc(CSCC(=O)Nc3ccccc3Cl)[nH]c2c1,·,17.9,-23.0%,-13.5%[46.1 µM],·,·

# Screening data (PubChem)
